The other results are listed elsewhere or left out. Calls of active or inactive are those of the source. No stated cut-off is given here; in the data, active means IC50 below about 20 µM; inactive means the rest.
assay: blockers of mitochondrial swelling via MPTP – biochemical, absorbance, uHTS hits, dose response (AID 651561); conditions: isolated mitochondria swelling

SMILES | IC50
CC(Cc1ccccc1)NCCC(c1ccccc1)c1ccccc1 (stereo not drawn) | 4.21 µM (active)
O=Cc1cn(Cc2ccc(F)cc2Cl)c2ccccc12 | 32.3 µM (inactive)
COc1ccc(C2NCc3ccc4c(c3-n3cccc32)OCO4)cc1OC (stereo not drawn) | 26.9 µM (inactive)

Source: PubChem BioAssay AID651561 (Sanford-Burnham Center for Chemical Genomics, 2012)
